Data on 39 compounds can be found in PubChem BioAssay (EPA / NIEHS).

Several values for one entry are separate records, joined by “and”; a condition that tells them apart may be missing. Equal entries are not always repeated. Some structures have more than one record in an assay (separate samples or runs), and their calls can disagree. Activity calls are given as the source filed them. The calls were made as follows: active = hit-call score of the fitted dose curve at least 0.9, where 1 is the maximum; inactive = score below 0.9.

By AC50 is commonly meant the midpoint of the concentration-response curve, whichever way the signal moves.

Read-out in the test: growth arrest and DNA damage 45 (GADD45B), GADD45B (gene 4616)
The test can be described thus: LTEA_HepaRG_GADD45B: Life Technologies and Expression Analysis (LTEA) Assay for growth arrest and DNA damage 45 (GADD45B) using HepaRG (AID 2283461). The note with it: mRNA level, 48 h; actives raise or lower the signal. As to the method: LTEA_HepaRG is a cell based, multiplexed-readout assay that uses HepaRG, a human liver cell line, with measurements taken at 48 hours after chemical dosing on a 96-well plate.LTEA_HepaRG_GADD45B is one of 102 assay component(s) measured in the LTEA HepaRG cell culture assay. It is a marker of Cell proliferation, survival, death.Data from the assay component LTEA_HepaRG_GADD45B was analyzed into 1 endpoint. This assay endpoint, LTEA_HepaRG_GADD45B, was analyzed with bidirectional fitting relative to DMSO as the negative control and baseline of activity. Using a type of inducible reporter, measures of mRNA induction for gain or loss-of-signal activity can be used to understand regulation of transcription factor activity. To generalize the intended target to other relatable targets, this assay endpoint is annotated to the mutagenicity response intended target family, where the subfamily is Cell proliferation, survival, death.
A total of 1060 chemcials from the ToxCast library were tested in eight-point concentration-response experiments. Cell culture and cytotoxicity assays were conducted at Thermo Fisher Scientific's Custom Services facility (Madison, WI). A single lot of human HepaRG cells (Thermo Fisher Scientific, Frederick, MD) was used for the cell culture experiments. 96-well format collagen type I coated plates of human HepaRG cells were prepared using established methods. Briefly, cryopreserved HepaRG cells were thawed, plated at a density of approximately 100,000 cells/well in HepaRG Thaw, Plate, and General Purpose media (HPRG770, Thermo Fisher Scientific), and incubated for 48 hours. 0.5% DMSO was selected as vehicle control to balance the requisite need of DMSO in HepaRG cultures to maintain differentiation (for example, baseline metabolism, proportions of hepatocytes vs. cholangiocytes), while enabling further hepatic receptor pathway activation (for example, PXR and CAR) in response to chemical exposure. 48 hours after plating, the culture medium was replaced with HepaRG Serum-Free Incudtion Media. Cells were exposed to each test chemical in duplicate and maintained in CO2 incubators for another 48 hours. Chemical plates were thawed to room temperature and 200x concentrations of treatment groups were prepared. 8-point conentration-reponse curves were made with the highest exposure at 100 uM, followed by half-log dilutions, all in 0.5% DMSO. Each test plate contained variouse controls, induction positive controls (1mM phenobarbital), cytotoxicity positive controls ([…] aflatoxin B1), vehicle controls (0.5% DMSO), and total lysis controls (0.5% DMSO). Cell morphology images were taken using an Essen IncuCyte FLR automated microscope, with six 96-well plates imaged in about 24 minutes. Images were captured and exported and JPEG files. Spent culture media was transfered to black-well plates for the LDH assay, and remaining media was sorted at -80 C for later use. Cells were treated with RLT buffer and frozen until shipped for gene expression analysis. Total RNA was isolated from the cell suspension in 75 uL of Buffer RLT (Qiagen, Germantown, MD 20874) by Quintiles/Expression Analysis (Durham, NC) using a custom isolation procedure. Total RNA from each plate well was transferred to a preamplification plate. Fluidigm's 96.96 Dynamic ArrayTM (Fluidigm, Amsterdam, the Netherlands) technology was used for gene expression analyses by quantitative reverse transcription polymerase chain reaction (qRT-PCR, performed by Quintiles/Expression Analysis, Durham, NC)89. Standard TaqManTM Assays (Applied Biosystems/ThermoFisher Scientific, Foster City, CA) were used to assess the expression of 93 genes selected based on their selectivity and sensitivity to important hepatic receptors known to be modulated by environmental chemicals; importance in human hepatocyte functionality; and hepatotoxicity. […]
With `CCNc1nc(Cl)nc(NC(C)C)n1`, the compound was classed as inactive.

Regarding `CC(Oc1ccc(Cl)cc1Cl)C(=O)O` (stereo not given), the compound was called inactive. In the case of `CCCC1COC(Cn2cncn2)(c2ccc(Cl)cc2Cl)O1` (stereo not given), the result was inactive.

`Cc1ccc(-c2c(Cl)nc(C#N)n2S(=O)(=O)N(C)C)cc1`: the AC50 is 8.98 µM (active). Turning to `O=C(O)COc1nc(Cl)c(Cl)cc1Cl`, the compound was classed as inactive.

`CCCCNC(=O)n1c(NC(=O)OC)nc2ccccc21`: the compound was classed as inactive. For `Cc1cc(Cl)ccc1OCC(=O)O`, the result was inactive. `N#CC(CCc1ccc(Cl)cc1)(Cn1cncn1)c1ccccc1` (stereo not given): the compound was called inactive. Consider `COP(=S)(OC)Oc1nc(Cl)c(Cl)cc1Cl`, for which the outcome was inactive. For the compound `COC(=O)C(C)Oc1ccc(Oc2ccc(Cl)cc2Cl)cc1` (stereo not given), the compound was classed as inactive. Regarding `CCOC(=O)CC(SP(=S)(OC)OC)C(=O)OCC` (stereo not given), the outcome was inactive. For `CCCCOC(=O)c1ccccc1C(=O)OCCCC`, the compound was called inactive. In the case of `COc1nc(NC(C)C)nc(NC(C)C)n1`, the call was inactive.

Regarding `C#CCOS(=O)OC1CCCCC1Oc1ccc(C(C)(C)C)cc1` (stereo not given), the AC50 was 14.9 µM (active). Take `COc1ccc(C(c2ccc(OC)cc2)C(Cl)(Cl)Cl)cc1`: the AC50 is 61.8 µM (active). In the case of `C=CCC1=C(C)[C@@H](OC(=O)[C@@H]2[C@@H](C=C(C)C)C2(C)C)CC1=O`, the call was inactive. With `O=C(Nc1ccccc1)Nc1ccnc(Cl)c1`, the outcome was inactive.

Regarding `COc1cnc(OC)n2nc(NS(=O)(=O)c3c(OCC(F)F)cccc3C(F)(F)F)nc12`, the outcome was inactive. Consider `CC(C)C1(C)N=C(c2nc3ccccc3cc2C(=O)O)NC1=O` (stereo not given), for which the compound was called inactive. For `CCCN(CCC)c1c([N+](=O)[O-])cc(S(N)(=O)=O)cc1[N+](=O)[O-]`, the AC50 is 93.5 µM (active) and 93.2 µM (active); the compound was classed as inactive. Take `CCc1nn(C)c(C(=O)NCc2ccc(C(C)(C)C)cc2)c1Cl`: the result was inactive. The same measure, in the same setting: the result for `CCOC(=O)C(Cl)Cc1cc(-n2nc(C)n(C(F)F)c2=O)c(F)cc1Cl` (stereo not given) reads “inactive”; that for `CNC(=S)S`, “inactive”.

Regarding `CC(C)Oc1cc(-n2nc(C(C)(C)C)oc2=O)c(Cl)cc1Cl`, the AC50 is 4.73 µM (active). As to `CCON=C(CC)C1=C(O)CC(c2c(C)cc(C)cc2C)CC1=O` (stereo not given), the compound was called inactive. Same read-out and setting: the result for `Cc1c(F)c(F)c(COC(=O)C2C(/C=C(\Cl)C(F)(F)F)C2(C)C)c(F)c1F` (stereo not given) reads “inactive”; that for `COC(=O)c1ccccc1C(=O)OC`, “inactive”. Same read-out and setting: the result for `CN(C)C(=S)SSC(=S)N(C)C` reads “inactive”. In the case of `N#Cc1nn(-c2c(Cl)cc(C(F)(F)F)cc2Cl)c(N)c1S(=O)C(F)(F)F` (stereo not given), the AC50 is 90.7 µM (active).

As for `CCCCC(CC)COC(=O)c1ccccc1C(=O)OCC(CC)CCCC` (stereo not given), the call was inactive. `COP(N)(=O)SC` (stereo not given): the outcome was inactive.

Consider `CCNc1nc(Cl)nc(NCC)n1`, for which the result was inactive.

Regarding `Oc1ccccc1-c1ccccc1`, the call was inactive. Turning to `CS/C(C)=N/OC(=O)N(C)SN(C)C(=O)O/N=C(\C)SC`, the compound was called inactive.

As to `CCCCNC(=O)OCC#CI`, the outcome was inactive. As to `CC1=C(C(=O)Nc2ccccc2)SCCO1`, the AC50 was 50 µM (active). For the compound `O=C(O)c1nc(Cl)ccc1Cl`, the compound was classed as inactive. With `Fc1ccc(Oc2ccnc3cc(Cl)cc(Cl)c23)cc1`, the compound was called inactive. Take `C=CC1(C)OC(=O)N(c2cc(Cl)cc(Cl)c2)C1=O` (stereo not given): the call was inactive.
